Shown are actives, neighbours in structure and some others; about 17% of the full set was active somewhere.
HepG2 tox – counter-screen for TGF-b inhibitors: cytotoxicity in HepG2 cells | HepG2 CAGA-GFP viability, ATP luminescence, 18 h | Potency, µM (highest dose often 46.1 µM), inactives show at the highest dose activity change, negative = cytotoxicity, actives largely listed as cytotoxic | hit rate 0.76% among 410,000 | AID 588856
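HepG2 CAGA-GFP cells (1000/well, DMEM with 1% FBS) received compound, then TGF-beta at 500 pg/mL final, and were incubated 18 hours at 37 degrees C. Viability was read by CellTiter-Glo luminescence. Media-only wells were set as complete cell-killing and DMSO as no toxicity.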
DT40 TDP1 CPT – DT40-hTDP1 cell growth loss with CPT. hit rate 12% among 420,000. AID 686979. chicken DT40 Tdp1-/-;hTDP1 cells + 20 nM CPT, ATP luminescence, 48 h. Potency, µM (titrated, usually from 46.2 µM), for inactives: at the top dose activity change, negative = growth inhibition, hits mostly inhibitors; note: % is set by controls: 0 for no effect and ±100 for the full control effect; nearly all actives have a fitted effect of over 55% in size
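Cell growth measured by CellTiter-Glo luminescence after a minimum 48 h, 37 C compound exposure with 20 nM CPT in Tdp1-knockout DT40 cells stably expressing hTDP1, seeded 400/well; qHTS titration format.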
ATXN2 expr inh – inhibitors of ATXN2 expression. HEK-293 ATXN2-luciferase reporter, luminescence, 24 h. Potency, µM (highest dose often 57 µM), for inactives: at the top dose activity change, negative = inhibition, actives largely listed as inhibitors. hit rate 0.72% among 360,000. AID 1745845; note: % is set by controls: 0 for no effect and ±100 for the full control effect; nearly all actives have a fitted effect of over 55% in size
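ATXN2-luciferase reporter cells (luciferase flanked by upstream and downstream ATXN2 gene portions) were treated 24 h at 37 °C with compounds at up to 57 uM. SteadyGlo luminescence gave expression; GF-AFC fluorescence gave viability.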
TGFb inhibitor – blocks TGF-b signaling | HepG2 CAGA-GFP TGF-b/SMAD3 reporter, GFP fluorescence, 18 h; TGF-beta stimulated, 500 pg/mL final | Potency, µM (doses to about 46.1 µM), for the others: at the highest dose activity, negative = inhibition, hits mostly inhibitors | hit rate 1.2% among 410,000 | AID 588855; note: % is set by controls: 0 for no effect and ±100 for the full control effect; nearly all actives have a fitted effect of over 65% in size
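HEPG2 CAGA-GFP cells (1000/well, DMEM with 1% FBS) were pre-incubated 2 h at 37 degrees C, given compound by pin tool, then stimulated with TGF-beta at 500 pg/mL final for 18 h before per-cell GFP fluorescence imaging.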
TDP1 cell noCPT – qHTS for Inhibitors of human tyrosyl-DNA phosphodiesterase 1 (TDP1): qHTS in cells in absence of CPT; DT40 Tdp1-/- hTDP1 cells, no CPT, ATP luminescence, 48 h; Potency, µM (top dose mostly 46.2 µM), for inactives: top-dose activity change, negative = growth inhibition, most hits filed as inhibitors; hit rate 15% among 420,000; AID 686978, 2013; note: % is set by controls: 0 for no effect and ±100 for the full control effect; nearly all actives have a fitted effect of over 55% in size
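Luminescent ATP content (CellTiter-Glo) served as the growth readout. Knockout chicken DT40 cells expressing human TDP1 were exposed to compounds without camptothecin for a minimum 48 hr at 37 °C.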
S2 tox – viability counter-screen for ATXN expression inhibitors; S2 cells (HEK-293 line with an ATXN2-luciferase reporter) viability, CellTiter-Fluor protease fluorescence, 24 h; Potency, µM (highest dose often 56.7 µM), hits mostly cytotoxic; hit rate 0.49% among 400,000; AID 651635; note: nearly all actives have a fitted effect of over 40% in size
* = called active by the depositor; i = inactive; ? = inconclusive; . = not tested or not shown; [ ] = another dose, or the depositor's remark. Calls come from the whole dose curve; as a rule, active = well fitted curve in the direction sought with a large enough effect; inconclusive = small, poorly fitted or top-dose-only effect, or another doubt; inactive = no such curve, though single readings can be large; an effect the other way counts as inactive or inconclusive. Potency is the fitted concentration of half-maximal effect.

SMILES	HepG2 tox	DT40 TDP1 CPT	ATXN2 expr inh	TGFb inhibitor	TDP1 cell noCPT	S2 tox
COc1ccc(-c2csc(NC(=O)c3c(C)noc3C)n2)cc1OC	-7%	21µM*	.	-11%	15µM*	.
COC(=O)[C@]12CCCCC=C1N(Cc1ccc(Cl)cc1Cl)C(=O)[C@H](CC(=O)NCCC(C)C)C2	.	?	?	.	21µM*	?
COCc1c(C(=O)N/N=C/c2ccc(C)o2)nnn1-c1nonc1N	-3%	-2%	2%	26%	8%	i
O=C(Nc1ccccc1Br)c1ccccc1-c1ccccc1	-5%	5.8µM*	-19%	-5%	6.5µM*	?
COc1cc(OC)c(NC2c3ccccc3C(=O)N2c2cc(C)ccn2)cc1Cl (centres undefined)	-28%	-8%	-6%	-8%	?	i
COCCN1C[C@@H](CO)O[C@@H](n2cnc3c(NCc4ccco4)ncnc32)C1	14%	-5%	6%	5%	3%	i
Cc1onc(-c2ccccc2Cl)c1C(=O)OCn1nnc2ccccc2c1=O	-19%	18µM*	-28%	-16%	16µM*	i
COc1cccc(-c2cnc(C(O)c3ccc(Cl)cc3C)[nH]2)c1 (centres undefined)	-2%	23µM*	-5%	0%	16µM*	i
CN(CCO)C(=O)c1cn(C2CCN(Cc3ccc4ccccc4c3)CC2)nn1	.	16%[9.04 µM]	.	.	-9%	i
Cc1ccc(C(=O)N/C(=C\c2ccco2)C(=O)NCc2cccnc2)cc1	0%	4%	-18%	-6%	-23%	?
CCCCNC(=S)Nc1ccc(Oc2ccccc2)cc1	-37%	?	-10%	?	21µM*	i
COc1cc(CNC(=O)Nc2nc(C(N)Cc3ccc(C(F)(F)F)cc3)cs2)cc(OC)c1OC (centres undefined)	-95%	13µM*	?	?	12µM*	?
CC1CN(C)C(C)c2c1oc1ccc([N+](=O)[O-])cc21 (centres undefined)	0%	-2%	0%	13%	1%	i
COc1ccc(C(=O)N2CCN(c3ccccc3Cl)CC2)cc1S(=O)(=O)NC1CC1	-46%	?	.	-4%	4.1µM*	?
O=C(CN(C(=O)CCC(=O)Nc1nccs1)c1cccc(C(F)(F)F)c1)NCC1CCCO1 (centres undefined)	-4%	11%	-16%	5%	?	i
CCCNC(=O)c1cc2cc([N+](=O)[O-])ccc2s1	-3%	-26%	-16%[11.3 µM]	0%	-17%	i
CC1CCCCN1S(=O)(=O)c1ccc(C(=O)Nc2nnc(-c3ccco3)o2)cc1 (centres undefined)	-42%	15µM*	?	?	26µM*	i
NCCC1CCCC(CCN)N1 (centres undefined)	13%	-7%	8%	-2%	-2%	i
CCOC(=O)C1=CCCN(S(=O)(=O)c2ccc(C)cc2)C1	-44%	?	-4%	-20%	21µM*	i
c1ccc(-c2cccc(-c3ccccn3)n2)nc1	-56%	2.1µM*	?	42%	3.7µM*	?
CCOc1ccc(C(=O)NCC(c2cccs2)S(=O)(=O)c2ccccc2)cc1 (centres undefined)	-27%	29µM*	-16%	-15%	?	i
CN1/C(=C\C(=O)CSc2nnc(NCc3ccccc3)s2)C(C)(C)c2ccccc21	-44%	15µM*	-24%	?	?	?
COc1cc(N=Nc2ccc(Br)cc2)cc(C=O)c1O	-8%	5.2µM*	.	-17%	4.6µM*	?
Cn1c(CCCOc2ccc(Cl)cc2Cl)nnc1SCC(=O)Nc1nccs1	-12%	23µM*	-1%	-12%	?	i
Cc1ccccc1C(=O)Nc1ccccc1C(=O)NCc1ccccc1	2%	?	-9%	-1%	18µM*	i
CCOC(=O)[C@]12CCCC=C1N(CCC1=CCCCC1)C(=O)[C@H](CC(=O)NCc1ccccc1)C2	.	?	.	.	16µM*	.
Cc1cc(OCC(=O)N[C@@H](CSCc2ccccc2)C(=O)O)c2c(C)c(C)c(=O)oc2c1	-2%	-10%	-5%	28%	0%	i
O=C(CCCCn1c(=O)[nH]c2ccccc2c1=O)NC1CCN(Cc2ccccc2)CC1	-53%	-19%	-8%	?	-2%	i
CCC(=O)NC1CC(=O)N(c2ccc3c(c2)OCCO3)C1 (centres undefined)	-6%	1%	.	3%	-15%	.
Cc1cccc(NC(=O)/C(C#N)=C/c2cccc([N+](=O)[O-])c2)n1	-20%	-5%	.	?	-23%	i

Compound activity from PubChem.
